This assay is described as follows: modulators of brain endothelial barrier permeability, primary screen, cell-based, FITC-avidin fluorescence, HTS (AID 1963498). Also: test concentration not given here. Conditions: actives lie on both sides.

A number with no mark means an inactive call. Calls of active or inactive are those of the source. Rule as the data show it: active = fold change permeability below about 0.7 or above about 1.3; inactive = in between. Residues, ends and D or L forms follow the SMILES beside them. *: point of attachment. Cbz = O=C(OCc1ccccc1)*

`Cc1cn[nH]c1`: the fold change permeability was 0.8.

As for `CCCCOc1ccc(CC/C=C2\SC(=O)N(CCN)C2=O)cc1`, the fold change permeability is 1.6 (active).

With `CCCCCCCC/C=C\CCCCCCCC(=O)NCCO`, the fold change permeability is 1.2.

Turning to `CC(C)COCC(CN(Cc1ccccc1)c1ccccc1)N1CCCC1` (configuration not stated), the fold change permeability was 1.

Consider `CN1CCN(C2=Nc3cc(Cl)ccc3Nc3ccccc32)CC1`, for which the fold change permeability is 1.2.

On to `O=c1[nH]c(=O)n([C@H]2C[C@H](O)[C@@H](CO)O2)cc1Br`, for which the fold change permeability is 1.

`O=c1[nH]c(=S)[nH]c(-c2ccccc2)c1Cc1c(O)ccc2ccccc12`: the fold change permeability was 0.8.

As to `COc1cc2nc(N3CCN(C(=O)C4COc5ccccc5O4)CC3)nc(N)c2cc1OC` (configuration not stated), the fold change permeability is 1.4 (active).

Regarding `C[C@@H](O[C@H]1OCCN(Cc2n[nH]c(=O)[nH]2)[C@H]1c1ccc(F)cc1)c1cc(C(F)(F)F)cc(C(F)(F)F)c1`, the fold change permeability is 1.4 (active).

Regarding `Cc1ncc(-c2c[nH]c3ccccc23)o1`, the fold change permeability was 1.2.

On to `COc1ccc(Cc2nn3c([C@@H](CCCc4ccccc4)[C@@H](C)O)nc(C)c3c(=O)[nH]2)cc1OC`, for which the fold change permeability is 1.1.

With `CNCCC(Oc1ccccc1OC)c1ccccc1` (configuration not stated), the fold change permeability is 0.8.

As for `CN(C)CC(O)Cn1c2ccc(Br)cc2c2cc(Br)ccc21` (configuration not stated), the fold change permeability was 1.5 (active).

With `CC(=O)O[C@H]1C[C@@H]2CC[C@@H]3[C@H](CC[C@@]4(C)[C@H]3C[C@H]([N+]3(C)CCCCC3)[C@@H]4OC(C)=O)[C@@]2(C)C[C@@H]1[N+]1(C)CCCCC1`, the fold change permeability is 1.

Take `NC[C@@H]1O[C@H](O[C@H]2[C@@H](O)[C@H](O[C@@H]3[C@@H](O)[C@H](N)C[C@H](N)[C@H]3O[C@H]3O[C@H](CO)[C@@H](O)[C@H](O)[C@H]3N)O[C@@H]2CO)[C@H](N)[C@@H](O)[C@@H]1O`: the fold change permeability is 1.

With `CCN(Cc1cccnc1)C(=O)CN(c1ccc(OC)nc1)S(=O)(=O)c1ccccc1C`, the fold change permeability is 1.9 (active).

Turning to `COC(=O)C1=C(C)NC(C)=C(C(=O)OC(C)(C)CN(C)CCC(c2ccccc2)c2ccccc2)C1c1cccc([N+](=O)[O-])c1` (configuration not stated), the fold change permeability is 1.1.

For the compound `CCCCNc1cc(C(=O)O)cc(S(N)(=O)=O)c1Oc1ccccc1`, the fold change permeability is 1.

With `CN=c1nc(-c2ccccc2)n(-c2ccccc2)s1`, the fold change permeability is 2.1 (active).

`CC(C)(C)C(=O)Oc1ccc(S(=O)(=O)Nc2ccccc2C(=O)NCC(=O)O)cc1`: the fold change permeability is 0.7 (active).

With `O=C(NCc1cccnc1)c1ccc([N+](=O)[O-])o1`, the fold change permeability was 1.

Turning to `Nc1ccc(-c2ccc3ccccc3n2)cc1`, the fold change permeability was 1.1.

Take `CC(=O)NNC(=O)N1Cc2ccccc2Oc2ccc(Cl)cc21`: the fold change permeability was 0.7 (active).

As for `CCC(=O)NS(=O)(=O)c1ccc(-c2c(-c3ccccc3)noc2C)cc1`, the fold change permeability is 0.9.

As for `CCCc1c(OCCCOc2ccc(OCC(=O)O)cc2)ccc(C(C)=O)c1O`, the fold change permeability is 1.3 (active).

For `NC(=O)c1cc[n+](CC2=C(C(=O)O)N3C(=O)[C@@H](NC(=O)[C@@H](c4ccccc4)S(=O)(=O)[O-])[C@H]3SC2)cc1`, the fold change permeability was 0.8.

Turning to `COC(=O)C(C)(N)Cc1ccc(O)cc1` (configuration not stated), the fold change permeability was 0.8.

As for `CNc1cc(NS(=O)(=O)c2ccc(N)cc2)nc(NC)n1`, the fold change permeability was 0.7 (active).

Turning to `CC(C)[C@H](NC(=O)OCc1ccccc1)C(=O)N[C@H](C=O)Cc1ccccc1` (Cbz-Val-Phe-aldehyde), the fold change permeability is 1.4 (active).

Take `CC(=O)[C@H]1CCC2C3CC=C4C[C@@H](OS(=O)(=O)O)CC[C@]4(C)C3CC[C@@]21C` (some centres not stated): the fold change permeability is 1.

Regarding `O=C(c1ccoc1)N1CCN(c2cc(-c3ccco3)nc3cc(-c4ccccc4)nn23)CC1`, the fold change permeability was 1.2.

For the compound `Cc1nnc(SCC2=C(C(=O)O)N3C(=O)[C@@H](NC(=O)Cn4cnnn4)[C@H]3SC2)s1`, the fold change permeability was 0.9.

For `C=CCc1ccccc1OCC(O)CNC(C)C` (configuration not stated), the fold change permeability is 1.2.

Take `CN(C)CCC(c1ccc(Cl)cc1)c1ccccn1` (configuration not stated): the fold change permeability was 1.1.

On to `NC1(C(=O)O)CCc2cc(C(=O)O)ccc21` (configuration not stated), for which the fold change permeability is 1.1.

For `COc1ccc2[nH]cc(CCNC(C)=O)c2c1`, the fold change permeability was 0.8.

Take `Cc1nc2ccc(NC(=O)Nc3ccnc4cccnc34)cc2o1`: the fold change permeability is 1.4 (active).

Turning to `NCCS`, the fold change permeability was 0.9.

For `Cc1ccccc1N1C(=O)c2cc(S(N)(=O)=O)c(Cl)cc2NC1C` (configuration not stated), the fold change permeability is 0.8.

For `O=C1Nc2ccc(Cl)cc2[C@@](C#CC2CC2)(C(F)(F)F)O1`, the fold change permeability is 1.2.

Consider `O=C(O)CCCCCCCC(=O)O`, for which the fold change permeability was 1.2.

Take `NCCCCNCCCN`: the fold change permeability was 0.7 (active).

These data come from PubChem BioAssay.
